Drawing on paper PMC7826789 (International Journal of Molecular Sciences, 2021), this text covers Kinases covered for eight molecules.

The subject of experiment [1] is PDGFRA.
Experiment [2] concerns NTRK3.
Experiment [3] deals with NUAK1.
Experiment [4] has as its system NEK9.
In experiment [5] the test system is NUAK2.
Experiment [6] deals with NEK5.

On to `O=C(Nc1ccccc1)Nc1cccc(Oc2ccc3nccn3n2)c1` [TPKI-39], for which the Kinases covered result in experiment [1] is recorded as “PDGFRA”.

As to `Cc1cnc(N)c(/C=C/c2cncc(C(=O)NCCc3ccc(Cl)cc3Cl)c2)c1` [GSK190937], the Kinases covered entry in experiment [1] was “PDGFRA”.

On to `CC(=O)c1cccc(NC(=O)NC2CCN(c3ccnc(Nc4ccc(F)cc4)n3)C2)c1` (stereo not drawn) [GSK1379710], for which the Kinases covered entry in experiment [2] was “NTRK3”.

Consider `CN1C(=O)c2ccccc2N(C)c2nc(Nc3cnn(C4CCNCC4)c3)ncc21` [XMD-17-51], for which the Kinases covered entry in experiment [3] was “NUAK1”.

Consider `COc1cc2ncn(-c3cc(O[C@H](C)c4ccccc4Cl)c(C(N)=O)s3)c2cc1OC` [GSK237701A], for which the values for the Kinases covered entry in experiment [4] and in experiment [1] were “NEK9” and “PDGFRA”, respectively.

For `C[C@@H]1CCNC(=O)c2cc3ccc(C(=O)Nc4nc5ccccc5n4CCCN(C)C)cc3n21` [BI00645435], the Kinases covered entry in experiment [5] was “NUAK2”.

Take `CC(C)C(=O)N[C@@H]1CCN(C(=O)Nc2nc3c(s2)-c2nc(-c4ccccc4Cl)ncc2CC3)C1` [BI00047804]: the Kinases covered entry in experiment [6] is given as “NEK5”.

With `Cn1ccc2ncnc(Oc3ccc(NC(=O)Nc4ccccc4)cc3)c21` [TPKI-69], in experiment [1], the Kinases covered result is reported as “PDGFRA”.
